AHR activator: activates the human aryl hydrocarbon receptor; AHR-responsive luciferase reporter cells, luminescence; activation, % at 5 µM; hit rate 2.5% among 320,000; P35869; in the data active = activation above about 47%
FXN GAA850 act: increases GAA850 frataxin promoter reporter activity. hit rate 0.56% among 360,000. AID 540364. activation, % at 6 µM. HEK293 lucGAA850 FXN promoter luciferase reporter, 24 h; percent of 10 µM SAHA response;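 active = activation above the average of all compounds screened plus 3 SD, cutoff fixed separately per campaign, cut at about 7.5% in these data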
HSF1 activator: increases HSF-1 driven luciferase reporter signal; NIH3T3-HGL HSF-1 luciferase reporter, MG132, 8 h; 100% = twice DMSO control signal; activation, % at 9 µM; hit rate 1.7% among 300,000; AID 504408;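 active = mean replicate activation of at least 50% with a set share of replicates each reaching 50%; inconclusive = only one of those two conditions met; inactive = mean below 50% and too few replicates reaching it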
HSF1 inh: HSF1 inhibition | NIH3T3-HGL HSE-luciferase, MG132-induced, luminescence 8 h; active compounds read low | activity change, negative = inhibition, % at 7.5 µM (by protocol) | hit rate 0.77% among 300,000 | AID 2098;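 active = more than half of replicate wells show activity change below -50%, luminescence cut by over half; inconclusive = some wells, but at most half, below -50%; inactive = no replicate well below -50%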;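 note: luciferase reports HSF-1 transcriptional activity via heat shock element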
Hits are given with their value; - = inactive; ? = inconclusive; . = no result given. Compounds with a hit are over-represented: about 4.6% of the library has one in this group of screens.

SMILES	AHR activator	FXN GAA850 act	HSF1 activator	HSF1 inh
COC(=O)c1ccc(CSc2nnnn2-c2ccc(C)cc2C)o1	-	-	71	-
Cc1ccc(Nc2nc(N)nc(CSc3ncccn3)n2)cc1	67.8	-	66.0	-
Cc1ccc(-c2noc(CSc3ccccc3)n2)cc1	-	-	69.5	-
COc1cc2c(cc1OC)C(C)N(S(=O)(=O)c1cccs1)CC2 (configuration not stated)	.	-	-	-
Cc1ccccc1NCC(=O)N=Nc1c(O)[nH]c2ccc([N+](=O)[O-])cc12	-	-	.	.
COc1ccccc1-c1nn2c(=O)cc(C)nc2s1	62.2	-	-	-
COc1ccc(C(=O)NNC(=O)CSc2nnc(-c3ccc(O)cc3)n2C)cc1	-	-	-	-
CCOC(=O)C1CCN(C(=O)CCS(=O)(=O)c2ccc3c(c2)CC(C)N3C(=O)CC)CC1 (configuration not stated)	-	-	-	-62
Brc1ccc2[nH]c3c(NCc4ccccn4)ncnc3c2c1	78.0	-	-	-
CCc1nc(Nc2ccc(OC)c(OC)c2)c2nnn(Cc3ccccc3Cl)c2n1	-	-	-	-
CCC(Sc1nc2ccccc2s1)C(=O)Nc1nnc(C)s1 (configuration not stated)	-	-	-	-
S=C(NCCCn1ccnc1)Nc1cccc(Cl)c1	49.1	-	-	-
CCN1C(=O)C(CC(=O)Nc2ccc(OC)cc2)N(Cc2ccc3c(c2)OCO3)C1=S (configuration not stated)	-	-	-	-78
COc1ccc(C(C)(C)C)cc1NC(=O)Nc1ccc2c(c1)OCO2	79	-	-	-
Cc1cnccc1CN(C)Cc1cn(C)nc1-c1cccc(Cl)c1	67.0	-	-	-
CC1SCC(=O)N(CC(=O)Nc2ccc3c(c2)OCO3)C1=O (configuration not stated)	-	-	-	-
NC(=O)c1ccc(Cn2c(C(=O)c3ccc(Cl)cc3)c3ccccc3[n+]2[O-])cc1	-	-	.	.
O=C(O)c1ccc(-c2nnc(-c3ccccc3)o2)cc1	-	-	-	-
O=C(CN(CC1CCCO1)C(=O)CNS(=O)(=O)c1ccc(F)cc1)NC1CCCCC1 (configuration not stated)	-	-	-	-
CCN(CC)C(=O)Oc1ccc2ccccc2c1Br	-	-	-	-
O=C(NC1CCCCC1)c1nn2c(C(F)(F)F)cc(-c3ccco3)nc2c1Br	-	-	-	-
C1CN(CC2CCN(c3nc4nonc4nc3N3CCSCC3)CC2)CCO1	-	-	.	.
S=C(NCCCN1CCOCC1)Nc1ccc(Cl)cc1Cl	-	-	-	-
CC(On1nnc2ccc(S(=O)(=O)N3CCOCC3)cc21)C(=O)Nc1ccccc1F (configuration not stated)	-	-	-	-
Fc1ccc(-c2cc(-c3ccccc3)nc(-n3cccn3)n2)cc1	-	-	-	-69
SMILES	AHR activator	FXN GAA850 act	HSF1 activator	HSF1 inh
N#Cc1c(-c2ccc(Cl)cc2)n(O)c2ccccc12	.	-	.	.
Cc1ccc(SC(C)C(=O)N2CCN(c3ccccc3)CC2)cc1 (configuration not stated)	-	-	-	-
Cc1cc(C)c2cc(C(=O)Nc3ccc(C)c(F)c3)[nH]c2c1	.	-	-	-
COc1ccc(N(CC(=O)N/N=C/c2ccc(OC3CSC3)cc2)S(=O)(=O)c2ccccc2)cc1	-	-	-	-
CCN1C(=O)C(CC(=O)Nc2ccc(OC)cc2)N(Cc2ccc(OC)c(OC)c2)C1=S (configuration not stated)	-	-	-	-
Nc1cccc2c1C(=O)N(CCOc1ccccc1F)C2=O	76.6	-	?	-
O=c1cc(CSc2ccc(Cl)cc2)nc(N2CCCCC2)[nH]1	-	-	65	-
Cc1nc2ccc(F)cc2cc1C(=O)Nc1cccc(Cl)c1C	107.2	-	-	-
N#Cc1cccc(NC(=O)CCNC(=O)c2ccccc2Cl)c1	-	-	-	-
Cc1ccc(SCc2cc(=O)[nH]c(N3CCN(Cc4ccccc4)CC3)n2)cc1	-	-	-	-
Cc1cc(=O)oc2cc(NC(=O)c3ccccc3Cl)ccc12	63	-	63	-
O=C(/C=C/c1ccc(OCCCF)cc1)N1CCN(Cc2ccccc2)CC1	-	-	61	-
O=C(NCCc1ccc(F)cc1)C(=O)NCC1CCCN1S(=O)(=O)c1ccccc1 (configuration not stated)	-	-	-	-
CCOC(=O)C1CCN(C(=O)CSc2cc(=O)n(CC)c3ccccc23)CC1	-	-	-	-
COc1cccc(NC(=O)C(=O)NCCC2CCCCN2S(=O)(=O)c2ccccc2)c1 (configuration not stated)	-	-	-	-
COc1cc(C(=O)NCc2nnc(SCC(=O)Nc3cc(C)cc(C)c3)o2)cc(OC)c1OC	-	-	-	-56
COc1cc(OC)c(/C=C2\C(=O)Nc3ccccc32)c(OC)c1	78.9	.	.	.
Cc1onc(-c2ccccc2)c1C(=O)N/N=C/c1cccc(O)c1	-	-	67	-
Cc1ccc(C)c(/C=C/C(=O)c2ccccc(=O)c2O)c1	-	-	?	-
CCN(CC)C(=O)Cn1cc(C(=O)C(=O)N2CCN(C)CC2)c2ccccc21	-	-	-	-
CC(C)Cn1c(SCC#N)nc2ccccc2c1=O	-	-	-	-
COc1ccccc1C1CC(=O)Nc2cc(C)c(C)cc21 (configuration not stated)	-	-	-	-
CC(C)[C@H](NC(=O)c1ccc(Cl)c([N+](=O)[O-])c1)C(=O)NCc1ccc(Cl)cc1Cl	-	-	-	-
NC(=O)c1cc(Br)cc2c3c([nH]c12)CCCC3	64	-	-	-
COc1cc(OC)cc(C(=O)N2CCN(S(C)(=O)=O)CC2)c1	-	-	-	-82.3
SMILES	AHR activator	FXN GAA850 act	HSF1 activator	HSF1 inh
Oc1csc(Cc2nc(-c3ccc(-c4ccccc4)cc3)cs2)n1	65	-	-	-
CCc1cc(=O)oc2c(CNCc3ccccc3F)c(O)c(Cl)cc12	-	-	64.5	-
COc1cccc(-c2cc(C(F)(F)F)n3nc(N)nc3n2)c1	68.5	-	-	-
Cc1cc2ncc(-c3ccccc3)nc2cc1C	-	-	-	-
CC1=NN(C(N)=S)C(=O)C1N=Nc1ccc(C)c(Br)c1 (configuration not stated)	58	-	-	-
Cc1ccc(/C=N/Nc2ccc(Cl)c(C(=O)O)c2)s1	-	-	-	-
COCCCNC(=S)Nc1ccc(C)cc1[N+](=O)[O-]	-	-	-	-
O=C(/C=C/c1ccc([N+](=O)[O-])cc1)Nc1cccnc1	-	-	54	-
CCCCOc1ccc(Nc2nc(C)cc(C)c2C#N)cc1	-	-	-	-
Cc1[nH]c2ccccc2c1/C=N/Nc1nc(N2CCCCC2)nc(N2CCCCC2)n1	-	-	-	-
CNCCCOc1cccc(OC(C)C)c1	-	-	-	-
COc1ccc2[nH]c3c(N4CCC(O)(c5cccc(C(F)(F)F)c5)CC4)ncnc3c2c1	68.0	-	-	-
C=CCN1C(=O)/C(=C/c2ccccc2)S/C1=N/c1nccs1	-	-	-	-
CCOc1ccccc1CN1CCN(Cc2[nH]c3ccccc3c2C)CC1CCO (configuration not stated)	51.4	-	-	-
Cc1ccc2cc3cc(C(=O)NCc4ccco4)oc3nc2c1	-	-	64	-
Cc1cccc(OCC(=O)Nc2ccc(N3CCN(S(C)(=O)=O)CC3)cc2)c1C	-	-	57	-
O=C(Nc1ccc2c(c1)Cc1ccccc1-2)c1ccco1	-	-	56.2	-

Screens (PubChem)
